According to the supplement of paper PMC10849652:
Targets with a hit are over-represented here; the source holds about 7,900 in all. About 0.6% of all pairs of compound and target were hits. A number with no mark means an inactive call.

Columns and labels:
Assay in all cases: log2 fold change, soluble protein after heating vs DMSO (PISA); higher = thermal stabilisation; K562 cells, 10 uM, 30 min; active = over 0.2 and 3.5 SD of the protein, either way, in both replicates (recomputed)
[1] = compound: COC1=CC=C(C=C1)CN2C=CC3=C2C=C(C=C3)C(=O)NO
Summary of the method: (§1)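 Aliquots of K562 cells (2×10^6 cells/mL) treated with 10 μM compound for 30 min were heated for 3 min over 48°C-58°C. After pooling and extraction in PBS with 0.5% NP-40 at 4°C, soluble protein from a 21,000xg, 90 min spin was quantified by TMTpro 16plex LC-MS/MS with channel sums equalised. Thermal stability is expressed against control samples, from duplicates, as a log2 fold change.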

filanesib = compound: CON(C)C(=O)N1N=C(c2cc(F)ccc2F)S[C@@]1(CCCN)c1ccccc1 [filanesib]
Summary of the method: as §1

zotarolimus = compound: CO[C@H]1C[C@@H]2CC[C@@H](C)[C@@](O)(O2)C(=O)C(=O)N2CCCC[C@H]2C(=O)O[C@H]([C@H](C)C[C@@H]2CC[C@H](n3cnnn3)[C@H](OC)C2)CC(=O)[C@H](C)/C=C(\C)[C@@H](O)[C@@H](OC)C(=O)[C@H](C)C[C@H](C)/C=C/C=C/C=C/1C [zotarolimus]
Summary of the method: as §1

idasanutlin = compound: COc1cc(C(=O)O)ccc1NC(=O)[C@@H]1N[C@@H](CC(C)(C)C)[C@](C#N)(c2ccc(Cl)cc2F)[C@H]1c1cccc(Cl)c1F [idasanutlin]
Summary of the method: as §1

alisertib = compound: COc1cc(Nc2ncc3c(n2)-c2ccc(Cl)cc2C(c2c(F)cccc2OC)=NC3)ccc1C(=O)O [alisertib]
Summary of the method: as §1

[2] = compound: COc1cc2nc(-c3cc(F)ccc3O)nc(N[C@@H]3CNC[C@H]3C(C)(C)O)c2cc1OC
Summary of the method: as §1

gefitinib = compound: COc1cc2ncnc(Nc3ccc(F)c(Cl)c3)c2cc1OCCCN1CCOCC1 [gefitinib]
Summary of the method: as §1

[3] = compound: COc1cccc2cc(-c3nc([C@H]4CC[C@H](C(=O)O)CC4)n4ncnc(N)c34)[nH]c12
Summary of the method: as §1

lapatinib = compound: CS(=O)(=O)CCNCc1ccc(-c2ccc3ncnc(Nc4ccc(OCc5cccc(F)c5)c(Cl)c4)c3c2)o1 [lapatinib]
Summary of the method: as §1

pictilisib = compound: CS(=O)(=O)N1CCN(Cc2cc3nc(-c4cccc5[nH]ncc45)nc(N4CCOCC4)c3s2)CC1 [pictilisib]
Summary of the method: as §1

Chain of UniProt Q9NR46 (Q9NR46 whole entry, looked up): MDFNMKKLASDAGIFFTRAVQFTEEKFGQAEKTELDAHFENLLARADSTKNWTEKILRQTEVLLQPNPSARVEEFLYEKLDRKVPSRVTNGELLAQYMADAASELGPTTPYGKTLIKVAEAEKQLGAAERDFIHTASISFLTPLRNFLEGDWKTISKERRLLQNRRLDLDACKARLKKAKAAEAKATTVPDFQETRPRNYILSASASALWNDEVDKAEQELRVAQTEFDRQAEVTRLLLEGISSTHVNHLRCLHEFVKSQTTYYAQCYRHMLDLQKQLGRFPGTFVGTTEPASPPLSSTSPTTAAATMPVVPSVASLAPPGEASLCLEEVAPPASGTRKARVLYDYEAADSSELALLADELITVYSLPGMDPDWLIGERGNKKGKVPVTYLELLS
Chain of UniProt P06400 (P06400 whole entry, looked up): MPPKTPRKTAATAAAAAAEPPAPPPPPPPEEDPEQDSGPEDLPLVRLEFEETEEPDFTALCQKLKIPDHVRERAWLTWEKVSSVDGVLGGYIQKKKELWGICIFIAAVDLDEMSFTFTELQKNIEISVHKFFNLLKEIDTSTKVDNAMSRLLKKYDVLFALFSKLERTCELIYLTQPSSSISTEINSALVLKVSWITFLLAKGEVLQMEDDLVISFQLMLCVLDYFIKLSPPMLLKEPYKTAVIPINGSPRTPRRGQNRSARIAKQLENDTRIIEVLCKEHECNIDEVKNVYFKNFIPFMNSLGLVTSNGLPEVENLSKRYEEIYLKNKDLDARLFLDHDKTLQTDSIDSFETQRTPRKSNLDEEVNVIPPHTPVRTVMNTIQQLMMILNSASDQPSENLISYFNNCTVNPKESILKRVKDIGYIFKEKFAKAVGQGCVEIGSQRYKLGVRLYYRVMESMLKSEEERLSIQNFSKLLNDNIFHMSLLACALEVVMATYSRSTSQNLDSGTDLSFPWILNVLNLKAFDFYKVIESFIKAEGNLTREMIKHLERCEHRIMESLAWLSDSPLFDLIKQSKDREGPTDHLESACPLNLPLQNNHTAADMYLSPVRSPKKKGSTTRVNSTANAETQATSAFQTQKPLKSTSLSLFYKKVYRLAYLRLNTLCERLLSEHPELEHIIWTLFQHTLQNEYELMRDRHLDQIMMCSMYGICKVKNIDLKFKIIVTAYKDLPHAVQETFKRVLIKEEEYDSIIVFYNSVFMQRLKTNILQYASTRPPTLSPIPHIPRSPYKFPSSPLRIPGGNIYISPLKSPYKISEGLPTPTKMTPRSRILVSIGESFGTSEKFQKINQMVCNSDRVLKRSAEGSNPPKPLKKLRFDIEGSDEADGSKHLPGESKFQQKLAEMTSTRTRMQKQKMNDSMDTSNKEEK
Chain of UniProt Q96D15 (Q96D15 whole entry, looked up): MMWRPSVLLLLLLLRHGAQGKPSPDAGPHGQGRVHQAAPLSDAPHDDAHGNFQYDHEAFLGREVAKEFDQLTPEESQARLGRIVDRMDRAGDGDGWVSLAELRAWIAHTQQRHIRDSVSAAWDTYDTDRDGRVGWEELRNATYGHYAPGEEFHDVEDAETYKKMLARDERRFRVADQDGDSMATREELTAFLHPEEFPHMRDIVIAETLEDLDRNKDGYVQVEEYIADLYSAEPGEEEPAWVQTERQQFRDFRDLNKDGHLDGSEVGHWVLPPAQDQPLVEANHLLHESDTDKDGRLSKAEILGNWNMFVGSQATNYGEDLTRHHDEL
Chain of UniProt Q96T23 (Q96T23 whole entry, looked up): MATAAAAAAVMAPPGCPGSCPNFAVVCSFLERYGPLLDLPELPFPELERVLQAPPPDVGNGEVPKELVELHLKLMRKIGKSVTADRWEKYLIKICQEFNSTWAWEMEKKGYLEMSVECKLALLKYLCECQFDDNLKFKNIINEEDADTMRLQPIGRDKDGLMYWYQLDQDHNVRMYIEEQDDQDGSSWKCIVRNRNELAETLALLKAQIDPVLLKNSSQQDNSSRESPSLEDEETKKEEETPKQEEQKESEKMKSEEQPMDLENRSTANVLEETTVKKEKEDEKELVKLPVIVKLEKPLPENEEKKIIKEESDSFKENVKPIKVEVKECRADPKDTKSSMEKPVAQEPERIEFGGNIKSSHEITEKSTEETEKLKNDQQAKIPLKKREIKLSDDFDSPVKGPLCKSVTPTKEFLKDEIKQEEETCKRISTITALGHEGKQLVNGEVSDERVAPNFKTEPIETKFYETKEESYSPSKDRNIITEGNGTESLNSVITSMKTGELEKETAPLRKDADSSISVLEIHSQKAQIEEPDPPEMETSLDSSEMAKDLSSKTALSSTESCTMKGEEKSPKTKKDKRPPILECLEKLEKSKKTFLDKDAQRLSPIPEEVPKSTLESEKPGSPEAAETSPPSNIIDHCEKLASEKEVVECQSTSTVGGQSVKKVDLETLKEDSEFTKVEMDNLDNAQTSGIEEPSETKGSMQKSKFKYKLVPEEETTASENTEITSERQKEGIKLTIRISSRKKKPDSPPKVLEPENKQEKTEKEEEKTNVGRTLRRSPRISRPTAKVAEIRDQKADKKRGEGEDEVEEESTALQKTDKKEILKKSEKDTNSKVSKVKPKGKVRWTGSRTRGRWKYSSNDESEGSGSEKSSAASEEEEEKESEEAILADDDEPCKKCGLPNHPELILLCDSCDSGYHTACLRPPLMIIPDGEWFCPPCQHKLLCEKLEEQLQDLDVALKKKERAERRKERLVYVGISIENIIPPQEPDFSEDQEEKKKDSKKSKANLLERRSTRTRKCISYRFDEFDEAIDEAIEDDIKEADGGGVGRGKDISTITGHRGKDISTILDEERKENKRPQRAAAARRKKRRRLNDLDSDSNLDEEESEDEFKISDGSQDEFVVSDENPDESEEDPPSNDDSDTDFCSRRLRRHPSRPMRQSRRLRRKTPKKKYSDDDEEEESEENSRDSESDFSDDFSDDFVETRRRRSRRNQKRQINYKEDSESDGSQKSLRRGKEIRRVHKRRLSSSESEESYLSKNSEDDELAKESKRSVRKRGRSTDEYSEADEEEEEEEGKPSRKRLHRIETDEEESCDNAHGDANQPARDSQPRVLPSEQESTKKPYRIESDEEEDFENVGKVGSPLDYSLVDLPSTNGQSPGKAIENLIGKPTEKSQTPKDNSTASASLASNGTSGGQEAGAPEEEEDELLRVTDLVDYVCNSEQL
Chain of UniProt Q96EE3 (Q96EE3 whole entry, looked up): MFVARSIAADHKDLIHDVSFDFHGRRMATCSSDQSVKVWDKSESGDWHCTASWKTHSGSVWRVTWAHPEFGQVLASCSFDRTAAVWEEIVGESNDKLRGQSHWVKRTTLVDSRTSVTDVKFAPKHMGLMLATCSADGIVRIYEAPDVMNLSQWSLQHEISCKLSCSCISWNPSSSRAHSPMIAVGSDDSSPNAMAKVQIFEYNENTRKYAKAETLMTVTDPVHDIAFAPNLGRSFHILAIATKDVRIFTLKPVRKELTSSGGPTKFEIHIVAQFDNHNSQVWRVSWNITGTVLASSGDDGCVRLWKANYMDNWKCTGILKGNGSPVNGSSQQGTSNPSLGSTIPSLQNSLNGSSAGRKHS
Chain of UniProt Q92878 (Q92878 whole entry, looked up): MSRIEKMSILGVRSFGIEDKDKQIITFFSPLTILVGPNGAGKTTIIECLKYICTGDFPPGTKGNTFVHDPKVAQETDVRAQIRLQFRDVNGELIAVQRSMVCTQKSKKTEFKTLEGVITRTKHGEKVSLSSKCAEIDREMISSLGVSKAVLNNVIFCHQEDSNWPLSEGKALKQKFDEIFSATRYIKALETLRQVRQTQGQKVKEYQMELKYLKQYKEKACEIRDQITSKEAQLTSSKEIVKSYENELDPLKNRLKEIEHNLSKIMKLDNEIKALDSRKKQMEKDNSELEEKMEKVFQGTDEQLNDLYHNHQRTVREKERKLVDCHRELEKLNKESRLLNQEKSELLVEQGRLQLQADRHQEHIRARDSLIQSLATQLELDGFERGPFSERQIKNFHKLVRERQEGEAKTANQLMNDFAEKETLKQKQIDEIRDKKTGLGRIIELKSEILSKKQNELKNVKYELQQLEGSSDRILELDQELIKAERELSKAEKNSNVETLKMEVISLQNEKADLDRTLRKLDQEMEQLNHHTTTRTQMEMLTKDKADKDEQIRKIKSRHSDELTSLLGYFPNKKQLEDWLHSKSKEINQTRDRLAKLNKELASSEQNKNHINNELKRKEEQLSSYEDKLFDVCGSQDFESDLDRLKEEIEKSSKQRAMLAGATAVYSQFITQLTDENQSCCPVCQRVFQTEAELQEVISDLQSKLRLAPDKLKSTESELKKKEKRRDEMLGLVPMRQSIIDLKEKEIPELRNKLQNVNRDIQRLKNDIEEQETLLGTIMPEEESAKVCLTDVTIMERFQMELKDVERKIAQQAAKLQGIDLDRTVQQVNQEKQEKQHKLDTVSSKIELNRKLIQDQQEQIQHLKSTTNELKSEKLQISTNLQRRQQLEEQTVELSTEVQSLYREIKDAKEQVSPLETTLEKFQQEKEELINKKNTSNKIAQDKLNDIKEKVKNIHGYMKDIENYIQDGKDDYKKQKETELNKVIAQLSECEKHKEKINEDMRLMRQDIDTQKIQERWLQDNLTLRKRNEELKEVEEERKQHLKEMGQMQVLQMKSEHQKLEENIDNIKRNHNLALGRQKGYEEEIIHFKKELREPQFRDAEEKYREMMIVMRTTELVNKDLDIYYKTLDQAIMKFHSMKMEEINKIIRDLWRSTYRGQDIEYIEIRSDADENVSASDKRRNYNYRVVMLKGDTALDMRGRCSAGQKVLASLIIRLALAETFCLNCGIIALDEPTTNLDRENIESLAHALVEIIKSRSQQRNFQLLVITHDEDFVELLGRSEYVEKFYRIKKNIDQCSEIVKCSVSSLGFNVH
Chain of UniProt P51151 (P51151 whole entry, looked up): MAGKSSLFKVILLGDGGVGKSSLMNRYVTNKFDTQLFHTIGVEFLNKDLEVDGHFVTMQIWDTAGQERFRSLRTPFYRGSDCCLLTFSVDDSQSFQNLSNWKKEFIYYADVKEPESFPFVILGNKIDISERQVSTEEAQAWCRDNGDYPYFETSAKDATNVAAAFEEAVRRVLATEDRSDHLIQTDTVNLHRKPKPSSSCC

Row | Target | log2 fold change [1] | log2 fold change (filanesib) | log2 fold change (zotarolimus) | log2 fold change (idasanutlin) | log2 fold change (alisertib) | log2 fold change [2] | log2 fold change (gefitinib) | log2 fold change [3] | log2 fold change (lapatinib) | log2 fold change (pictilisib)
1 | RALA (UniProt P11233) | 0.348 (active) | -0.025 | 0.035 | -0.019 | -0.066 | -0.066 | 0.004 | 0.053 | 0.025 | -0.099
2 | RPS27A (UniProt P62979) | -0.084 | 0.215 | 0.009 | 0.129 | -0.041 | -0.066 | -0.076 | -0.185 | -0.006 | -0.13
3 | SH3GLB2 (UniProt Q9NR46) | 0.016 | 0.085 | 0.052 | 0.061 | -0.011 | -0.034 | -0.004 | -0.018 | -0.04 | 0.025
4 | RBM17 (UniProt Q96I25) | 0.026 | 0.038 | 0.064 | 0.121 | -0.055 | -0.031 | 0.003 | 0.019 | 0 | -0.276
5 | RPS20 isoform 2 (UniProt P60866) | -0.086 | 0.085 | 0.019 | 0.047 | -0.018 | -0.015 | -0.036 | -0.157 | 0.108 | -0.006
6 | RAB9A (UniProt P51151) | 0.022 | -0.074 | 0.024 | -0.026 | -0.021 | 0.008 | 0.015 | 0.067 | -0.026 | -0.011
7 | RB1 (UniProt P06400) | -0.028 | -0.08 | 0.011 | 0 | -0.016 | -0.325 (active) | 0.006 | 0.052 | 0.025 | 0.033
8 | RCC1 isoform 2 (UniProt P18754) | 0.106 | -0.058 | 0.083 | 0 | 0.022 | -0.038 | 0.087 | 0.021 | 0 | -0.005
9 | RPRD1B (UniProt Q9NQG5) | 0.014 | 0.022 | -0.018 | -0.031 | -0.011 | 0.106 | 0.037 | 0.061 | -0.004 | 0.019
10 | RPS25 (UniProt P62851) | 0.006 | 0.145 | -0.015 | 0.061 | -0.143 | -0.038 | -0.022 | -0.198 | 0.038 | -0.08
11 | RRS1 (UniProt Q15050) | -0.111 | 0.593 | 0.033 | 0.262 | -0.171 | 0.01 | 0.005 | -0.169 | 0.137 | -0.096
12 | RARS (UniProt P54136) | -0.045 | 0.079 | 0.049 | 0.052 | -0.059 | -0.032 | -0.025 | -0.203 | -0.008 | -0.07
13 | SEH1L isoform 1 (UniProt Q96EE3) | -0.004 | 0.012 | -0.03 | -0.014 | -0.024 | 0.025 | 0.015 | 0.038 | -0.045 | 0.017
14 | SLBP (UniProt Q14493) | -0.148 | -0.035 | 0.112 | 0.224 | -0.152 | -0.199 | 0.034 | 0.077 | 0.004 | 0.05
15 | RHOA (UniProt P61586) | 0.284 (active) | -0.012 | -0.054 | 0.1 | -0.085 | -0.118 | 0.036 | -0.012 | 0.036 | -0.178
16 | RECQL (UniProt P46063) | 0.022 | -0.091 | 0.035 | -0.056 | -0.061 | -0.038 | -0.004 | 0.031 | 0.043 | 0.024
17 | REL (UniProt Q04864) | -0.006 | 0.051 | 0.004 | 0.033 | 0.068 | 0.062 | 0.148 | -0.086 | -0.031 | -0.243
18 | RB1CC1 (UniProt Q8TDY2) | 0.435 (active) | -0.079 | 0.014 | -0.002 | -0.112 | 0.182 | -0.042 | -0.049 | 0.181 | 0.083
19 | RAD50, A0A494C0Y7 | -0.054 | 0.001 | -0.021 | -0.05 | 0.127 | -0.077 | – | 0.035 | -0.142 | 0.085
20 | RPS16 (UniProt P62249) | -0.117 | 0.092 | 0.025 | 0.093 | -0.167 | -0.027 | -0.014 | -0.199 | 0.046 | -0.162
21 | RBIS (UniProt Q8N0T1) | -0.069 | 0.077 | -0.075 | 0.061 | -0.053 | -0.018 | -0.056 | -0.012 | 0.012 | -0.04
22 | RCN3 (UniProt Q96D15) | -0.065 | 0.054 | -0.068 | -0.122 | 0 | 0.043 | 0 | 0.132 | -0.025 | 0.087
23 | RAPGEF4 (UniProt Q8WZA2) | 0.549 | 0.053 | -0.078 | 0.021 | -0.145 | – | – | 0.187 | – | –
24 | RAD50 isoform 2 (UniProt Q92878) | -0.002 | 0.008 | 0.036 | -0.016 | 0 | 0.002 | 0.031 | 0.007 | -0.002 | 0.02
25 | RBM33 (UniProt Q96EV2) | 0.134 | 0.013 | 0.03 | 0.042 | -0.031 | -0.078 | 0.035 | -0.028 | 0.008 | -0.044
26 | SLC1A5 (UniProt Q15758) | -0.048 | 0.071 | -0.052 | 0.031 | -0.126 | 0.058 | 0.023 | 0.095 | -0.01 | 0.024
27 | RPS14 (UniProt P62263) | 0.034 | 0.046 | 0.028 | 0.062 | -0.209 | -0.047 | -0.048 | -0.154 | 0.132 | -0.321
28 | RANBP2 (UniProt P49792) | 0.334 (active) | -0.048 | 0.029 | -0.005 | 0.079 | 0.044 | 0.05 | -0.097 | -0.07 | -0.002
29 | RSF1 (UniProt Q96T23) | 0.267 | -0.078 | 0.023 | -0.147 | -0.067 | -0.018 | 0.037 | -0.17 | 0.004 | 0.114
30 | RAB3IL1 (UniProt E9PK89) | 0.031 | -0.22 | 0.093 | -0.035 | – | 0.097 | -0.034 | – | 0.063 | -0.075
